Experimental data published in PubChem BioAssay (NCI).
Where “and” joins values, the source holds several entries; their conditions need not be identical. Identical values can stand only once. The panel holds about 83,000 compounds, 20% with a hit somewhere; the sample as a whole holds those more often.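 Method: cells in 96-well plates; compound added at one concentration; 48 h incubation; percent growth measured; values under 10 scored active.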 Unmarked numbers belong to inactive results. Calls of active or inactive are those of the source.

These compounds were tested on NCI-H23 lung (assay: NCI-60 one-dose screen, 48 h (100 = growth as untreated, 0 = no growth, -100 = all killed)). Conditions: 10 µM unless noted.

Structure (SMILES)	growth
O=C(/C=C/c1cc(Cl)ccc1Cl)Nc1ncc(Cc2ccc(Cl)cc2)s1	16.7%
Nc1ncc(-c2ccc3ncnc(NCc4ccccc4)c3c2)cn1	55.4%
Cc1ccc(-c2cc3nc(C(Cl)Cl)nc(-c4ccc(S(=O)(=O)N(C)C)cc4)n3n2)cc1	90.9%
CCN(CC)CCOc1ccc(C(=C(c2ccccc2)C2CCCC2)c2ccc(OCCN(CC)CC)cc2)cc1	16.7%
COC(=O)c1cccc(NC2=C(Cl)C(=O)c3nc(C)ccc3C2=O)c1	53.1%
COc1cc(/C=N\NC(=O)c2ccc3nc(-c4ccc(Br)cc4)[nH]c3c2)cc(OC)c1OC	40.2%
NC1=NC2(CCCC2)N(c2ccc(S(=O)(=O)Nc3nccs3)cc2)C(N)=N1	101%
N#C/C(=N\Nc1ccc(F)cc1)C(=O)Nc1cc(-c2ccccc2)nn1-c1ccccc1	0.456% (active)
Cc1ccc(S(=O)(=O)c2nc(-c3ccc(F)cc3)oc2S(C)(=O)=O)cc1	71.2%
CC(O)c1cccc(/C(N)=N/C(N)=N/c2nc3ccccc3s2)c1 (configuration not stated)	91.6%
CCOc1cccc(/C(N)=N/C(N)=N/c2nc3ccccc3s2)c1	66.4%
O=C(CCl)Nc1ccc(NC(=O)c2cc(Cl)ccc2O)c(Cl)c1	29%
Clc1ccc(CSc2nnc(-c3ccc(Cl)cc3)n2-c2ccccc2)cc1	79.8%
CC(C)(C)OC(=O)NCc1ccc(CNc2c([N+](=O)[O-])cnc3ccccc23)cc1	46.2%
NS(=O)(=O)c1ccc(Nc2nc(N/N=C/c3ccc4c(c3)OCO4)nc(Nc3ccccc3)n2)cc1	25.1%
Cc1cc(=O)oc2cc(OCCCOc3ccc(/C=C/C(=O)Nc4ccc(Br)cc4)cc3)ccc12	67.8%
CNC(=O)c1cc(N2CCc3cc(NC(=O)Nc4ccc(N5CCOCC5)c(C(F)(F)F)c4)ccc32)ccn1	18.7%

The compounds below were run on NCI-H226 lung in the same assay as above. Conditions: 10 µM unless noted.

Structure (SMILES)	growth
Cc1ccc2c(n1)C(=O)C(Cl)=C(Nc1ccc(C#N)cc1)C2=O	98.3%
CC(C)(O)c1cncc(-c2ccc3ncc(C#N)c(N4CCc5cc(F)c(Cl)cc54)c3c2)c1	-6.33% (active)
O=c1c2ccccc2cc2n1CCN=C2c1ccccc1	96%
O=C(CN1CCN(c2cc(=O)[nH]c3ccc(F)cc23)CC1)N(c1ccccc1)c1ccccc1	103%
CCc1cc(OC(=O)N2CCC(N3CCCCC3)CC2)ccc1Nc1cc(-c2ccc(-n3cccn3)cc2)[nH]n1	77.9%
CCCC/C(=C\c1ccc(O)c(O)c1)C(=O)NC(Cc1ccccc1)C(=O)C(=O)NCCc1ccc(OC)cc1 (configuration not stated)	92.7%
CN(C)c1ccc(-c2cc(-c3c[nH]c4ccccc34)nc(N)c2C#N)cc1	62.8%
COc1cc(C(=O)c2cc(C(C)=O)c3ccc(C)cn23)cc(OC)c1OC	66.3%
CCOC(=O)c1ccccc1NC1=C(Cl)C(=O)c2nc(C)ccc2C1=O	100%
CN(C)S(=O)(=O)c1ccc(-c2nc(C(Cl)Cl)nc3cc(-c4ccccc4)nn23)cc1	96%
CN1CCN(c2ccc(Nc3nc(NCCCNS(=O)(=O)c4ccc(Cl)cc4)c4sccc4n3)cc2)CC1	99.6%
O=C1[C@@H]2Cc3c([nH]c4ccccc34)[C@H](c3ccc(Cl)cc3)N2C(=O)CN1C1CCN(Cc2ccccc2)CC1	70.5%
CN1CCN(CCNc2nc(-c3cccc(NS(=O)(=O)c4cccc5c(N(C)C)cccc45)c3)cs2)CC1	66.3%
C#C[C@]1(O)CC[C@H]2[C@@H]3CC=C4c5sc(Nc6ncccc6C)nc5CC[C@]4(C)[C@H]3CC[C@@]21C	23.4%
CC(=O)N(O)CCCCCNC(=O)CCC(=O)N(O)CCCCCNC(=O)CCC(=O)N(O)CCCCCN(CCCCCCCCCC[P+](c1ccccc1)(c1ccccc1)c1ccccc1)CCCCCCCCCC[P+](c1ccccc1)(c1ccccc1)c1ccccc1	-6.05% (active)
O=C1Nc2ccccc2/C1=N\c1nnc(-c2ccccc2)o1	88.7%
CCCCCCCCCC(=O)NC(C)(C)C(=O)N1CCC[C@H]1C(=O)N[C@@H](CC(C)C)C(=O)N[C@@](C)(CC)C(=O)N[C@@H](CCC(N)=O)C(=O)N[C@H](CCC(N)=O)C(=O)NC(C)(C)C(=O)NC(C)(C)C(=O)N[C@@H](CCC(N)=O)C(=O)N[C@H](CC(C)C)C(=O)N[C@H](CO)CC(C)C	-71.3% (active) and -31.6% (active)
Fc1cccc(Cl)c1/C=N/Nc1nc(N/N=C/c2c(F)cccc2Cl)nc(N2CCCCC2)n1	53.9%
Cc1ccc(/C(N)=N/C(N)=N/c2nc3ccccc3s2)cc1	63.2%
CCc1cc2c(cc1Cl)nc1c(=O)[nH]c(=O)nc-1n2CCOCC(C)(C)C	41.2%

Structure (SMILES)	growth
Cc1csc(/N=C(N)/N=C(\N)c2cccc(Br)c2)n1	88.9%
Brc1cccc(-c2cc(-c3cnc4c(c3)OCCO4)n[nH]2)c1	65.6%
CN(C)CC(=O)Nc1nc(-c2cccc(NS(=O)(=O)c3cccc4c(N(C)C)cccc34)c2)cs1	74.1%
O=C(/C=C/c1cc(Cl)ccc1Cl)Nc1ncc(Cc2ccc(Cl)cc2)s1	26.1%
Nc1ncc(-c2ccc3ncnc(NCc4ccccc4)c3c2)cn1	33.9%
Cc1ccc(-c2cc3nc(C(Cl)Cl)nc(-c4ccc(S(=O)(=O)N(C)C)cc4)n3n2)cc1	87.7%
CCN(CC)CCOc1ccc(C(=C(c2ccccc2)C2CCCC2)c2ccc(OCCN(CC)CC)cc2)cc1	12.8%
COC(=O)c1cccc(NC2=C(Cl)C(=O)c3nc(C)ccc3C2=O)c1	87%
COc1cc(/C=N\NC(=O)c2ccc3nc(-c4ccc(Br)cc4)[nH]c3c2)cc(OC)c1OC	48.7%
NC1=NC2(CCCC2)N(c2ccc(S(=O)(=O)Nc3nccs3)cc2)C(N)=N1	100%
N#C/C(=N\Nc1ccc(F)cc1)C(=O)Nc1cc(-c2ccccc2)nn1-c1ccccc1	2.16% (active)
Cc1ccc(S(=O)(=O)c2nc(-c3ccc(F)cc3)oc2S(C)(=O)=O)cc1	83.6%
CC(O)c1cccc(/C(N)=N/C(N)=N/c2nc3ccccc3s2)c1 (configuration not stated)	85.9%
CCOc1cccc(/C(N)=N/C(N)=N/c2nc3ccccc3s2)c1	78.6%
O=C(CCl)Nc1ccc(NC(=O)c2cc(Cl)ccc2O)c(Cl)c1	59%
Clc1ccc(CSc2nnc(-c3ccc(Cl)cc3)n2-c2ccccc2)cc1	46.1%
CC(C)(C)OC(=O)NCc1ccc(CNc2c([N+](=O)[O-])cnc3ccccc23)cc1	55.2%
NS(=O)(=O)c1ccc(Nc2nc(N/N=C/c3ccc4c(c3)OCO4)nc(Nc3ccccc3)n2)cc1	65%
Cc1cc(=O)oc2cc(OCCCOc3ccc(/C=C/C(=O)Nc4ccc(Br)cc4)cc3)ccc12	77.4%
CNC(=O)c1cc(N2CCc3cc(NC(=O)Nc4ccc(N5CCOCC5)c(C(F)(F)F)c4)ccc32)ccn1	35.2%
